Where “and” joins values, the source holds several entries; their conditions need not be identical. Identical values can stand only once. Results filed as inconclusive are left out. Calls of active or inactive are those of the source. Unless noted, calls follow the shape of the full dose curve.
Assay: qHTS assay for small molecule activators of the p53 signaling pathway (AID 651743; active = well fitted activation curve with a large enough effect in the signal ratio, not every such curve was filed as active; the % refers to the signal ratio; also: potency is read from the fitted curve at half-maximal effect; as to activation: % of control where 0% means no effect)
Details: HCT-116 p53RE-bla, beta-lactamase FRET ratio, 16 h; activation: stronger effect = higher value
Method in brief: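 Cell-based beta-lactamase reporter (p53 response elements, HCT-116 background). After a 5-hour preincubation, cells received compound for 16 hours at 37 C; substrate development ran 2 hours at room temperature.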

| SMILES | activation | Potency |
| --- | --- | --- |
| CN(C)C(=S)SC(=S)N(C)C | -1.54% (inactive) | – |
| CC(=O)O[C@]1(C(C)=O)CC[C@H]2[C@@H]3C[C@H](C)C4=CC(=O)CC[C@]4(C)[C@H]3CC[C@@]21C | -2.08% (inactive) and -7.09% (inactive) | – |
| COc1cccc2c1C(=O)c1c(O)c3c(c(O)c1C2=O)C[C@@](O)(C(=O)CO)C[C@@H]3O[C@H]1C[C@H](N)[C@H](O)[C@H](C)O1 | – | 1.58 µM (active) |
| O=C1OC(c2ccc(O)cc2)(c2ccc(O)cc2)c2ccccc21 | 9.17% (inactive) and -8.34% (inactive) | – |
| Oc1c(Cl)cc(Cl)cc1Sc1cc(Cl)cc(Cl)c1O | – | 7.94 µM (active) and 14.1 µM (active) |
| Oc1c(I)cc(Cl)c2cccnc12 | 24.3% (inactive) | – |

Assay: qHTS assay for small molecule activators of the nuclear factor-kappa B (NF-kB) signaling pathway (AID 651749; active = well fitted activation curve with a large enough effect in the signal ratio; the % refers to the signal ratio; also: % of control where 0% means no effect)
Details: NF-kB-bla ME-180 cells, beta-lactamase FRET ratio, 16 h; stronger effect = higher value
Method in brief: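 Screening used 2,000 ME-180 reporter cells per well exposed to pinned compound (23 nL) or DMSO; after 16 hr at 37C, beta-lactamase expression under NF-kB control was assessed through FRET.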

| SMILES | activation |
| --- | --- |
| CN(C)C(=S)SC(=S)N(C)C | -1.81% (inactive) |
| Oc1ccc(O)cc1 | -1.26% (inactive) |
| CC(=O)O[C@]1(C(C)=O)CC[C@H]2[C@@H]3C[C@H](C)C4=CC(=O)CC[C@]4(C)[C@H]3CC[C@@]21C | -2.22% (inactive) and -5.39% (inactive) |
| COc1cccc2c1C(=O)c1c(O)c3c(c(O)c1C2=O)C[C@@](O)(C(=O)CO)C[C@@H]3O[C@H]1C[C@H](N)[C@H](O)[C@H](C)O1 | -4.76% (inactive) |
| O=C1OC(c2ccc(O)cc2)(c2ccc(O)cc2)c2ccccc21 | -1.2% (inactive) and -2.62% (inactive) |

Assay: qHTS assay for small molecule disruptors of the mitochondrial membrane potential - 1 hr assay (AID 651754); also: nearly all actives have a fitted effect of over 35% in size; also: potency is read from the fitted curve at half-maximal effect
Details: series mostly up to 92.2 µM
Method in brief: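 HepG2, 2,000 cells/well, overnight attachment; cpd or DMSO 1 hr, 37C/5% CO2; Mito-MPS dye 30 min, 37C; fluorescence monomer (490/535) and aggregate (540/590).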

| SMILES | Potency |
| --- | --- |
| Oc1ccc(O)cc1 | inactive |
| CC(=O)O[C@]1(C(C)=O)CC[C@H]2[C@@H]3C[C@H](C)C4=CC(=O)CC[C@]4(C)[C@H]3CC[C@@]21C | inactive |
| COc1cccc2c1C(=O)c1c(O)c3c(c(O)c1C2=O)C[C@@](O)(C(=O)CO)C[C@@H]3O[C@H]1C[C@H](N)[C@H](O)[C@H](C)O1 | 2660 nM (active) |
| Oc1c(Cl)cc(Cl)cc1Sc1cc(Cl)cc(Cl)c1O | 10600 nM (active) |
